Experimental data taken from PubChem BioAssay (Tox21).
Unmarked numbers belong to inactive results. Active and inactive are the calls of the source. Calls follow the shape of the full dose curve.

These compounds were tested against Estrogen receptor (Homo sapiens) (UniProt P03372) (assay: qHTS assay to identify small molecule agonists of the estrogen receptor alpha (ER-alpha) signaling pathway in the presence of an antagonist (AID 1259383; also: nearly all actives have a fitted effect of over 15% in size; as to activation: top concentration of the series differs between compounds)). Conditions: VM7Luc4E2 cells, ERE-luciferase, +ICI-182,780, 22 h; series mostly up to 92.4 µM; activation: at the top concentration.
Description: National Center for Advancing Translational Sciences [NCATS] NIH Chemical Genomics Center [NCGC] U.S. Environmental Protection Agency [EPA] National Institutes of Environmental Health Sciences [NIEHS] National Toxicology Program [NTP] Assay overview: Estrogen receptor (ER), a member of nuclear hormone receptor plays an important role in development, metabolic homeostasis and reproduction. Two subtypes of ER, ER-alpha and ER-beta, have similar expression patterns with some uniqueness in both types. Endocrine disrupting chemicals (EDCs) and their interactions with steroid hormone receptors like ER causes disruption of normal endocrine function. Therefore, it is important to understand the effect of environmental chemicals in ER signaling pathway. For identifying ER agonists, VM7Luc4E2 cell line has been used in the current assay. VM7Luc4E2 cell line (provided by Denison MS, University of California) endogenously expresses full-length ER-alpha and is stably transfected with a plasmid containing four estrogen responsive elements (ERE) upstream of a luciferase reporter gene. This current screening for measuring luciferase reporter gene activity using VM7Luc4E2 cells against Tox21 10K library collection is a confirmation study on agonist mode screening in presence of ER-antagonist (ICI-182,780) at 10.0nM final concentration.
Assay Protocol Summary: VM7Luc4E2 cells were cultured in phenol red free assay medium containing 10% charcoal stripped FBS for 5 days prior to the assay. The cells were dispensed at 4,000 cells in 4uL of assay medium per well into white wall/solid-bottom 1536-well plates (Corning Life Sciences, Corning, NY) using a Multidrop Combi (Thermo Fisher Scientific Inc., Waltham, MA) dispenser. After the assay plates were incubated at 37C and 5% CO2 for 24hr, 1uL of 10.0nM (final concentration) ICI-182,780 or assay buffer was added using two separate tips of Flying Reagent Dispenser (FRD, Aurora Discovery, San Diego, CA). Then 23nL of compounds dissolved in DMSO at 15 concentrations and positive controls or DMSO only was transferred to the assay plates by a Pintool station (Wako, San Diego, CA). The assay plates were incubated at 37C and 5% CO2 for 22hr. For luciferase read, 4uL/well ONE-Glo reagent (Promega Corporation, Madison, WI) was added to each well using FRD and after 30min incubation at room temperature, luminescence signal was measured on ViewLux plate reader (PerkinElmer, Shelton, CT).
% is scaled to controls: 0 for no effect and ±100 for the full control effect; potency is read from the fitted curve at half-maximal effect.

Estrogen receptor (Homo sapiens), sequence (P03372 whole entry, looked up): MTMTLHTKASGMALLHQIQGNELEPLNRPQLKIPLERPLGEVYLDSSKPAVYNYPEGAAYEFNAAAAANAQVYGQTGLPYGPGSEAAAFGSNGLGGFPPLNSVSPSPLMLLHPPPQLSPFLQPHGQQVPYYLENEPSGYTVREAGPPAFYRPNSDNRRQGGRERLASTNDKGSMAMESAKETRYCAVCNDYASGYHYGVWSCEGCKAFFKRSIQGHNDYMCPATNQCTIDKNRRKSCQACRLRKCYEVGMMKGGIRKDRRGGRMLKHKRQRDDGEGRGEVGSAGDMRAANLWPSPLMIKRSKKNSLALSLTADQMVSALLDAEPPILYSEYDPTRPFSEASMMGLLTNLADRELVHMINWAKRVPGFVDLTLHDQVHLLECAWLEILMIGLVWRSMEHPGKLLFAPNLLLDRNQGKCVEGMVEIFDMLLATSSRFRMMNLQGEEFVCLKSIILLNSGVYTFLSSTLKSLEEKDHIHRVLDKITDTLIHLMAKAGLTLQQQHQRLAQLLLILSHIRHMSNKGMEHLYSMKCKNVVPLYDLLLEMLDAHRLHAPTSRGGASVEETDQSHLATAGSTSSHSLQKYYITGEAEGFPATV

SMILES | activation | Potency
CC(C)COC(=O)c1ccccc1 | 1.08% | –
COCCc1ccccn1 | 1.94% [at 42.5 µM] | –
COc1nc(N)nc2nc[nH]c12 | 0.0712% | –
CC1(C)Cc2cccc(N)c2O1 | 0.568% | –
CCCCCCCCCCCCCCCCCC#N | -0.679% | –
C/C(CC(C)C)=N\O | -2.24% | –
C=C(C)c1cccc(C(C)(C)N=C=O)c1 | -1.13% | –
COC(=O)c1cccc(Cl)c1 | 1.61% | –
CC(=O)CCC1=C(C)CCCC1(C)C | 0.214% | –
Fc1ccccc1 | -0.756% | –
CSc1cnccn1 | -0.893% | –
CCCCOC(=O)[C@H](C)O | -0.504% | –
CCC(=O)Oc1ccc2c(c1)CC[C@@H]1[C@@H]2CC[C@@]2(C)[C@H]1C[C@@H](OC(=O)CC)[C@@H]2OC(=O)CC | – | 75 nM (active)
CCC(C)OC(C)CC (stereo not given) | 3.12% | –
CC1OCCC1=O (stereo not given) | -0.123% | –
CC12CCC(C1)C(C)(C)C2O (stereo not given) | -0.765% | –
O=C(CCCl)NCCc1ccccc1 | 0.75% [at 42.5 µM] | –
C=CC/C=C/C | 1.01% | –
C=CCCCC | -0.0046% | –
Cc1c(NC(=O)c2cccnc2)c(=O)n(-c2ccccc2)n1C | -0.556% [at 42.5 µM] | –

SMILES | activation | Potency
N[C@@H](CSCCCO)C(=O)O | -1.71% [at 19 µM] | –
C[C@]12CCC(=O)C=C1CC[C@H]1[C@@H]3CC[C@](O)(C(=O)CO)[C@@]3(C)C[C@H](O)[C@@]12F | 0.234% [at 42.5 µM] | –
CC(C)C1OCCN1CCOC(=O)NCCCCCCNC(=O)OCCN1CCOC1C(C)C (stereo not given) | -1.39% | –
CC1CCc2c(N3CCC(O)CC3)c(F)cc3c(=O)c(C(=O)O)cn1c23 (stereo not given) | -0.329% [at 42.5 µM] | –
CC(C)CO | -0.687% | –
O=C(NCN1CCOCC1)c1cnccn1 | 0.429% [at 42.5 µM] | –
CCOc1ccccc1OCC1CNCCO1 (stereo not given) | -0.263% [at 42.5 µM] | –
COP(=O)(O)OP(=O)(O)OC | 2.81% | –
CCCCCCCCCCOC(C)=O | 0.705% | –
C[Si]1(C)O[Si](C)(C)O[Si](C)(C)O[Si](C)(C)O[Si](C)(C)O1 | -0.537% | –
CCCC(=O)OC/C=C(\C)CCC=C(C)C | 0.143% | –
O=C(Cn1ccnc1[N+](=O)[O-])NCc1ccccc1 | 0.856% [at 42.5 µM] | –
CN(C)CCOC(=O)C(c1ccccc1)C1(O)CCCC1 (stereo not given) | -1.49% [at 42.5 µM] | –
C=CCN1C[C@H](C(=O)N(CCCN(C)C)C(=O)NCC)C[C@@H]2c3cccc4[nH]cc(c34)C[C@H]21 | -0.556% [at 42.5 µM] | –
CCCCCc1cccc(=O)o1 | -0.865% | –
c1ccc(-c2nn[nH]n2)cc1 | 0.155% | –
COC(=O)CCCCC(=O)O | 0.16% | –
CCCCOC(=O)C(C)O (stereo not given) | 1.17% | –
Cc1c(N)cccc1Cl | -0.94% | –
CC(C)OC(=O)OCOP(=O)(CO[C@H](C)Cn1cnc2c(N)ncnc21)OCOC(=O)OC(C)C | 1.07% [at 42.5 µM] | –
